Hits are enriched below; roughly 2% of the tested compounds scored in any of these assays.
LEDGF integ inh = blocks HIV-1 LEDGF/p75-dependent DNA integration; TR-FRET IN-LEDGF/p75 DNA integration, Eu/Cy5; inhibition, % at 3.7 µM; actives 0.64% (n = 370,000); AID 743269;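 active = inhibition above the screen-wide mean plus 3 SD, cut at about 13% in these data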;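 note: signal is the Cy5 over europium emission ratio at 671 and 618 nm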
Rin1-Abl PPI inh = inhibitors of human Rin1-Abl protein interaction. TR-FRET Rin1/Abl binding, biochemical. inhibition, % at 7.35 µM. P00519+Q13671. AID 588664. actives 0.4% (n = 360,000); in the data active = inhibition above about 5%, passing the limit was not always enough
UHRF1 MBD2 ctr = blocks human UHRF1 binding to methylated DNA; Q96T88; UHRF1 binding to methylated oligo, TR-FRET; inhibition, % at 4.4 µM; actives 0.75% (n = 370,000); AID 687016; in the data active = inhibition above about 21%;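 note: UHRF1 SRA domain binding a hemimethylated CpG hairpin DNA probe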
MBD2 inh = MBD2-methylated oligo binding inhibition; TR-FRET, MBD2 binding to methylated oligonucleotide; Q9UBB5; actives 0.31% (n = 370,000); inhibition, % at 4.4 µM; in the data active = inhibition above about 13%
Target sequence (Q9UBB5 whole entry, looked up): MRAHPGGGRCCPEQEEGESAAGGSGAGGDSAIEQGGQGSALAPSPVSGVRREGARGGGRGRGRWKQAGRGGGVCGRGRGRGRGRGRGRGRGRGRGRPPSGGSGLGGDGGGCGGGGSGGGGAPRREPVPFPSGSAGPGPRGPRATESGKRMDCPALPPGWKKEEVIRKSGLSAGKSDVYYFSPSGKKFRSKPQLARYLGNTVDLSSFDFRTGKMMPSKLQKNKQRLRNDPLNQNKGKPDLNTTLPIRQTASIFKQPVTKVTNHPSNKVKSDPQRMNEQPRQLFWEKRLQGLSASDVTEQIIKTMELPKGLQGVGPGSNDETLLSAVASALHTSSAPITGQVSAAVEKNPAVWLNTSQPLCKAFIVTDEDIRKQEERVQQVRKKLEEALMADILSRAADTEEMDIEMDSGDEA
TCR-CD3 inh = blocks the human TCR-CD3 interaction; actives 0.37% (n = 360,000); TAMRA-labeled TCR probe fluorescence, biochemical; inhibition, % at 9.4 µM; in the data active = inhibition above about 19%;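 note: recombinant mutant TCR 2C K166C tagged with TAMRA read by polarization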
Numbers stand for hits; . = inactive; / = no result shown.

SMILES | LEDGF integ inh | Rin1-Abl PPI inh | UHRF1 MBD2 ctr | MBD2 inh | TCR-CD3 inh
O=C(O)c1ccccc1Nc1ccc([N+](=O)[O-])c2nonc12 | / | . | / | / | /
CC(C)C(C(=O)NCc1ccccc1)N1CCN(CCN2CCOCC2)CC1 (stereo not drawn) | . | / | . | . | .
O=C(O)c1cc(-c2ccco2)nn1-c1ccc(Cl)cc1 | . | . | . | . | .
COc1cccc(CN(C)C(=O)CSc2nc3ccccc3[nH]2)c1OC | . | . | . | . | .
Nc1nc2ncc(C(=O)c3cc(F)ccc3O)cc2s1 | . | . | 22 | . | .
COC(=O)c1n[nH]nc1-c1ccccc1 | . | . | 21.9 | . | .
CCCCCCCCN1C(=O)[C@@H](CC(=O)NCc2ccc(OC)c(OC)c2)C[C@@]2(C(=O)OC)C1=C[C@H](C(C)C)O[C@@H]2C1CC1 | . | / | . | . | /
Cc1ccc(CN(Cc2ccco2)C(=S)NCC(=O)O)cc1 | . | . | 22 | . | .
CCOC(=O)c1cc2c(ccc3ccccc32)oc1=O | . | . | 28.9 | . | .
COc1ccc(NC(=O)Cn2c(=O)n(CC3CCCO3)c(=O)c3ccccc32)c(OC)c1 (stereo not drawn) | . | . | 22 | . | .
CC(O)(CC(=O)CC(=O)c1ccccc1)c1ccccc1 (stereo not drawn) | . | . | 43.3 | . | .
COC(=O)c1ccc2nc(-c3ccc(Cl)cc3)c(Cc3ccsc3)n2c1 | . | / | 21 | . | .
CCSc1nnc(NC(=O)CSc2sc3c(O)cc(=O)[nH]c3c2C#N)s1 | . | . | 31.5 | . | .
CC1=NN(C(C#N)c2ccccc2O)C(C)(C)C1 (stereo not drawn) | . | . | 30.2 | . | .
COc1ccc(N2CCN(C(=O)CN(c3ccc(OC)cc3)S(=O)(=O)c3ccccc3)CC2)cc1 | . | . | 31 | . | .
Cc1ccc(N2CC(C(=O)OCC(=O)Nc3cccc(Cl)c3C)CC2=O)cc1 (stereo not drawn) | . | . | 90 | . | .
Cc1ccc(-n2c(-c3nn(C)cc3Cl)n[nH]c2=S)cc1 | . | . | 21.1 | . | .
COc1ccc(/C=N/NC(=O)CCN2CCN(c3ccccc3)CC2)c(OC)c1OC | . | . | . | . | .
C/C(=N\NC(=O)c1c(C)nc2ccccn12)c1ccccc1F | . | . | . | . | .
CC(=O)O[C@H]1C[C@@]2(C)[C@@H](C[C@@H](O)[C@H]3[C@@]4(C)CC[C@@H](O)[C@@H](C)[C@@H]4CC[C@@]32C)/C1=C(\CCC=C(C)C)C(=O)O | . | . | . | . | .
CC(C)C(=O)Nc1nnc(SCC(=O)NC2CCCC2)s1 | . | . | 92.5 | . | .
Cc1cccc(OCCCn2c(=O)oc3ccc(C)cc32)c1 | . | . | 24.9 | . | .
CCC(C)N(C(=O)COC(=O)c1ccc(N)c([N+](=O)[O-])c1)C1CCS(=O)(=O)C1 (stereo not drawn) | . | . | . | . | .
O=C(NC(Cc1ccccc1)C(=O)O)C1CCN(S(=O)(=O)c2ccccc2C(F)(F)F)CC1 (stereo not drawn) | . | . | . | . | .
Cn1cc(/C=N/NC(=O)c2cc3cc(Br)ccc3o2)c2ccccc21 | . | . | . | . | .
SMILES | LEDGF integ inh | Rin1-Abl PPI inh | UHRF1 MBD2 ctr | MBD2 inh | TCR-CD3 inh
Cc1ccccc1CNC(=O)CCn1nc(C)c2c(C)n(-c3ccccc3)nc2c1=O | . | . | 22 | . | .
COc1ccc(S(=O)(=O)N2CCN(C(=O)c3cc(C)nc4ccccc34)CC2)cc1OC | . | . | . | . | .
COc1cc(NC(=O)Cn2c(=O)n(CC3CCCO3)c(=O)c3ccccc32)cc(OC)c1 (stereo not drawn) | . | . | . | . | .
COc1ccc2c(c1OC)C(=O)OC2C1c2c(cc3c(c2OC)OCO3)CCN1C (stereo not drawn) | . | . | . | . | .
COc1ccc(C(c2nnnn2Cc2ccccc2)N2CCN(C/C=C/c3ccccc3)CC2)cc1 (stereo not drawn) | . | . | . | . | .
Cc1ccc2nc(-c3ccc(F)cc3)c(Cc3ccccc3C(F)(F)F)n2c1 | . | . | 21.8 | . | .
COc1ccc(C(=O)NCC(=O)OCc2ccc(Br)cc2)cc1 | . | . | . | . | .
COC(=O)[C@H]1C[C@@]2(O)CN(S(=O)(=O)c3ccc(C)cc3)C[C@@]2(OC(=O)NCc2ccccc2)C[C@H]1C(=O)OC | . | . | . | . | .
O=C(CC1Sc2ccccc2NC1=O)NCc1ccc(Cl)cc1 (stereo not drawn) | . | . | 27.7 | . | .
COc1cc([N+](=O)[O-])ccc1NC(=O)CCS(=O)(=O)c1ccc2c(c1)n(C)c(=O)c(=O)n2C | . | . | . | . | .
CCn1c(SCC(=O)NCc2ccc3c(c2)OCO3)nc2c(c1=O)SCC2 | 18 | . | . | . | .
O=C(CNS(=O)(=O)c1ccccc1)N1CCCC1 | . | . | 21.3 | . | .

Assay outcomes (PubChem)
